Values joined by “and” are separate entries in the source; they are usually repeats but may differ in a detail not shown here. Identical values can stand only once. Inconclusive results are not listed. Entries that show only a call come without a potency. Unmarked numbers belong to inactive results. Active and inactive are the calls of the source. Calls follow the shape of the dose curve; as a rule, active = well fitted curve in the direction sought with a large enough effect; inconclusive = small, poorly fitted or top-dose-only effect, or another doubt; inactive = no such curve, though single readings can be large; an effect the other way counts as inactive or inconclusive.
Tests used:
[1] = Viability qHTS for spleen associated tyrosine kinase inhibitor (SYKi) drug resistant MV4-11 cells (AID 1963824); also: nearly all actives have a fitted effect of over 35% in size
In short: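 SYK-inhibitor-resistant MV4-11 AML cells were seeded at 500 per well onto compound and cultured 72 hours (37 °C, 5% CO2). CellTiter-Glo was then added, and after 10 min at room temperature, luminescence gave viability.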

[2] = Quantitative highthroughput screen to assess conditional lethalithy of NOMO1 cells grown in RPMI1640 with untreated serum (RPMI+s) (AID 1963876); also: nearly all actives have a fitted effect of over 35% in size
In short: (§1)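 Each medium arm—HPLM with 10% dialyzed FBS, or RPMI1640 with 5 mM glucose and 10% untreated or dialyzed FBS—was screened against an 11-point, 3-fold compound titration for 48 h at 37 °C, with CellTiter-Glo luminescence as endpoint.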

[3] = Quantitative highthroughput screen to assess conditional lethalithy of NOMO1 cells grown in RPMI1640 with dialyzed fetal bovine serum (RPMI+ds) (AID 1963877); also: nearly all actives have a fitted effect of over 30% in size; as to Viability: series mostly up to about 46 µM
In short: as §1

[4] = Quantitative highthroughput screen to assess conditional lethalithy of NOMO1 cells grown in Human Plasma-Like Medium with dialyzed fetal bovine serum (HPLM+ds) (AID 1963878); also: nearly all actives have a fitted effect of over 35% in size
In short: as §1

[5] = Quantitative highthroughput screen to assess conditional lethalithy of P12 Ichikawa cells grown in RPMI1640 with dialyzed fetal bovine serum (RPMI+ds) (AID 1963880); conditions: Potency: P12-Ichikawa viability; also: nearly all actives have a fitted effect of over 35% in size
In short: as §1

[6] = Quantitative highthroughput screen to assess conditional lethalithy of P12 Ichikawa cells grown in RPMI1640 with untreated serum (RPMI+s) (AID 1963881); conditions: Potency: viability; also: nearly all actives have a fitted effect of over 35% in size; as to Viability: series mostly up to about 46 µM
In short: as §1

[7] = Quantitative highthroughput screen to assess conditional lethalithy of SEM cells grown in RPMI1640 with unreated serum (RPMI+s) (AID 1963883); also: nearly all actives have a fitted effect of over 35% in size
In short: as §1

[8] = Quantitative highthroughput screen to assess conditional lethalithy of SEM cells grown in RPMI1640 with dialyzed fetal bovine serum (RPMI+ds) (AID 1963884); also: nearly all actives have a fitted effect of over 35% in size; as to Viability: series mostly up to about 46 µM
In short: as §1

[9] = Cellular viability qHTS for adrenocortical cancer (ACC) cell line SW-13 (AID 1963989); conditions: SW-13 ACC cells viability, CellTiter-Glo, 48 h; activity (max response): hits give low values; also: nearly all actives have a fitted effect of over 65% in size;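 as to activity (max response): cells grown in serum-free medium with ITS supplement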
In short: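 Luminescent ATP read-out (CellTiter-Glo, 20 min at room temperature) measured metabolically competent SW-13 cells after 48 h compound treatment. Final concentrations spanned up to 46 uM; bortezomib served as positive control.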

[10] = Cellular viability qHTS for adrenocortical cancer (ACC) cell line NCI-H295R (AID 1963990); also: nearly all actives have a fitted effect of over 60% in size
In short: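 IC50 and maximal efficacy derive from four-parameter logistic modelling of titration curves, with reads scaled between DMSO-only wells (0%) and doxorubicin hydrochloride (100% inhibition). Compounds spanned up to 46 uM over 48 h.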

[11] = Quantitative highthroughput screen to assess conditional lethalithy of SEM cells grown in Human Plasma-Like Medium with dialyzed fetal bovine serum (HPLM+ds) (AID 1963882); also: nearly all actives have a fitted effect of over 35% in size; as to Viability: series mostly up to about 46 µM
In short: as §1

[12] = Quantitative highthroughput screen to assess conditional lethalithy of P12 Ichikawa cells grown in Human Plasma-Like Medium with dialyzed fetal bovine serum (HPLM+ds) (AID 1963879); conditions: Potency: viability; also: nearly all actives have a fitted effect of over 35% in size; as to Viability: series mostly up to about 46 µM
In short: as §1
Potency is read from the fitted curve at half-maximal effect.

SMILES | Potency [1] | Potency [2] | Potency [3] | Potency [4] | Potency [5] | Potency [6] | Potency [7] | Potency [8] | activity (max response) [9] | Potency [10] | Potency [9] | Potency [11] | Potency [12]
COc1cc(OC)c(NC(=O)Nc2cc(C)on2)cc1Cl | 6.61 µM (active) | inactive | inactive | inactive | inactive | inactive | inactive | inactive | -19.6% | inactive |  |  | 
C[C@H]1COC2=C1C(=O)C(=O)c1c2ccc2c1CCCC2(C)C | 5.25 µM (active) | inactive | inactive | inactive | inactive | inactive | 2.35 µM (active) | 13.2 µM (active) | -2.17% |  |  |  | 
CC(=O)Oc1ccccc1C(=O)Nc1ncc([N+](=O)[O-])s1 | 11.9 µM (active) and 20.9 µM (active) | inactive | inactive |  |  | inactive | inactive | inactive | 7.32% and 2.04% | inactive |  |  | 
c1cc(N[C@@H]2CCNC2)nc(-c2cnc3ccc(-c4cn[nH]c4)cn23)c1 | 0.0066 µM (active) | inactive | 5.9 µM (active) |  |  |  |  |  |  | inactive | 3.98 µM (active) |  | 
NC1(Cc2ccc(Cl)cc2)CCN(c2ncnc3[nH]ccc23)CC1 | 5.25 µM (active) | 10.5 µM (active) | 9.35 µM (active) |  |  |  | 5.26 µM (active) | 7.43 µM (active) |  | 20 µM (active) |  | 6.62 µM (active) | 
S=c1nc[nH]c2nc[nH]c12 | 2.37 µM (active) and 833 nM (active) | inactive | 1.48 µM (active) | 5.9 µM (active) | 0.743 µM (active) |  |  |  |  | 2.06 µM (active) and 4.47 µM (active) | 8.2 µM (active) and 15.8 µM (active) |  | 
CC(C)n1cnc2c(NCCCCCCNC(=O)OC(C)(C)C)nc(NCCO)nc21 | 14.8 µM (active) | inactive | inactive | inactive |  |  |  |  |  | inactive |  | inactive | 
CN(Cc1cc(Br)cc(Br)c1N)C1CCCCC1 | 10.6 µM (active) | inactive | inactive |  | inactive | inactive | inactive | inactive |  |  |  | inactive | inactive
CCNC(=O)c1noc(-c2cc(C(C)C)c(O)cc2O)c1-c1ccc(CN2CCOCC2)cc1 | 0.0073 µM (active) | 0.0833 µM (active) | 0.0833 µM (active) |  |  |  | 0.0418 µM (active) |  |  |  | 0.0708 µM (active) |  | 
C[C@@H]1CN(Cc2ccc(F)cc2)[C@@H](C)CN1C(=O)c1cc2c(C(=O)C(=O)N(C)C)cn(C)c2cc1Cl | 16.4 µM (active) | inactive | inactive |  | inactive | inactive |  |  |  | inactive |  | inactive | inactive
O=C(O)CCNc1cc(N2CCc3ccccc3CC2)nc(-c2ccccn2)n1 | inactive | inactive | inactive |  |  |  | inactive | inactive | 0.209% | inactive |  | inactive | 
C=CC(=O)Nc1cc2c(Nc3ccc(F)c(Cl)c3)ncnc2cc1C#CC(C)(C)N1CCN(C)CC1 | 0.517 µM (active) | 9.35 µM (active) | 5.26 µM (active) |  | 5.26 µM (active) | 5.9 µM (active) | 2.96 µM (active) | 3.32 µM (active) |  | 3.16 µM (active) | 3.16 µM (active) | 2.96 µM (active) | 
CCOc1cc(C(C)(C)C)ccc1C1=N[C@@](C)(c2ccc(Cl)cc2)[C@@](C)(c2ccc(Cl)cc2)N1C(=O)N1CCN(CC(=O)N2CCOCC2)CC1 | 11.5 µM (active) | inactive | inactive |  | inactive | inactive | 6.6 µM (active) | 5.88 µM (active) |  | 14.1 µM (active) |  | inactive | inactive
COc1cc([C@@H](CC(=O)O)c2ccc(C)c(CN3C[C@@H](C)Oc4ccccc4S3(=O)=O)c2)cc2nnn(C)c12 | 7.42 µM (active) | inactive | inactive |  | 18.6 µM (active) | 14.8 µM (active) |  |  |  | inactive |  |  | 8.31 µM (active)
O=C(C1CC1)N1CC[C@@H](Cn2c(-c3ccc(-c4ccc5occc5c4)cc3)nc3cnccc32)C1 | 14.8 µM (active) | inactive | inactive |  | inactive |  | inactive |  |  |  |  | inactive | inactive
O=C(Nc1cc2cc[nH]c2cn1)c1ccccc1 | 9.2 µM (active) | 5.9 µM (active) | 13.2 µM (active) |  | 5.9 µM (active) | 14.8 µM (active) | 2.96 µM (active) | 3.32 µM (active) |  |  |  | 3.72 µM (active) | 2.96 µM (active)
Nc1[nH]c(=O)ncc1F | inactive | inactive | inactive |  |  | inactive | inactive | inactive | 6.88% | inactive |  | inactive | inactive
Clc1ccccc1C(c1ccccc1)(c1ccccc1)n1ccnc1 | 5.25 µM (active) | inactive | inactive | inactive |  |  |  |  |  |  | 16.4 µM (active) | inactive | 
CC1=CC(=O)c2ccccc2C1=O | 4.68 µM (active) | inactive | inactive | inactive | inactive | inactive |  |  | 13.5% |  |  | 16.6 µM (active) | 
C[C@@H]1CN(c2c(F)c(N)c3c(=O)c(C(=O)O)cn(C4CC4)c3c2F)C[C@H](C)N1 | inactive | inactive | inactive |  |  |  |  |  |  | inactive |  |  | inactive

Reference: PubChem BioAssay (NCATS)
